# Laboratory results: PubChem BioAssay AID2314 (National Center for Advancing Translational Sciences (NCATS), 2010)
# The campaign covered roughly 300,000 compounds. About 37,000 (12%) were called active. Rule as the data show it: active = max response mostly above about 13% (no sharp cut-off); inactive = mostly below about 14%. The entries come from a sample that favours actives as a whole.
# Assay: Cycloheximide Counterscreen for Small Molecule Inhibitors of Shiga Toxin; also: read at 38.3 µM for the half of the compounds with a filed dose; 0% is about no effect
# Conditions: cell reporter, cycloheximide protein synthesis inhibition counterscreen; hits give high values
row,SMILES,max response
1,CC(C)c1ccc(NC(=O)C2CCCN(S(=O)(=O)c3cccnc3)C2)cc1 (stereo not drawn),5.83% (inactive)
2,Cc1cc(C)cc(NC(=O)CCN2C(=O)c3ccccc3C2=O)c1,7.24% (inactive)
3,O=C(NCCCN1CCCC1=O)C(=O)NCC1OCCN1S(=O)(=O)c1ccc(Br)cc1 (stereo not drawn),0.895% (inactive)
4,C=CCNC(=O)c1cc2nc(C3CC3)cc(C(F)F)n2n1,11.1% (inactive)
5,CCc1nnc(NC(=O)CCN(c2ccc(C)cc2)S(=O)(=O)c2ccccc2)s1,-1.73% (inactive)
6,CCOC(=O)[C@H]1[C@H]2COc3cc(OC)ccc3[C@@H]2N2C(=O)N(c3ccc(Br)cc3)C(=O)[C@@]12C,-2.74% (inactive)
7,CCOC(=O)NNC(=O)c1ccc(Cl)cc1,6.53% (inactive)
8,Cc1cc(=O)oc2cc(OCC(=O)N3CCN(c4ccc(F)cc4)CC3)c(Cl)cc12,-1.36% (inactive)
9,CC(C)(C)NS(=O)(=O)c1ccc(NC(=O)NC2CCCCC2)cc1,9% (inactive)
10,CCCc1cc(=O)oc2c(C)c(OCC(=O)NCc3ccccn3)ccc12,-0.405% (inactive)
11,O=C(O)c1cc(S(=O)(=O)NC2CCCc3ccccc32)ccc1O (stereo not drawn),1.09% (inactive)
12,O=C(N/N=C/c1cccc(OCc2ccccc2)c1)c1ccc(Br)o1,47.1% (active)
13,Oc1ccc(-c2cccc(-c3ccc(O)cc3)c2)cc1,29.3% (active)
14,Cc1nc(Nc2ccc3c(c2)OCCO3)c2nnn(Cc3ccccc3Cl)c2n1,83.5% (active)
15,Cc1cc(Nc2ccccc2)nc(N)n1,7.42% (inactive)
16,O=[N+]([O-])c1ccc(N(CCO)Cc2ccccc2)c([N+](=O)[O-])c1,-2.22% (inactive)
17,Cc1c(-c2ccccc2)cn2c1-c1ccc(C)n1CC2,-3.8% (inactive)
18,COc1ccc(C(=O)Nc2ncc3c(n2)-c2ccccc2CC3)cc1,1.82% (inactive)
19,CC(=O)c1c(Nc2ccccc2)sc(C(=O)c2ccccc2)c1C,0.579% (inactive)
20,COc1ccc(C(C(=O)NC2CCCCC2)N(C(=O)c2snc(C(N)=O)c2N)c2ccccc2OC)cc1 (stereo not drawn),-4.3% (inactive)
21,CCCOc1ccc(C2=CSC3=NCCN23)cc1Cl,1.92% (inactive)
22,Cc1nn(C)c(Cl)c1CN1CCC(Oc2ccc(C(=O)N3CCCC3)cc2)CC1,0.779% (inactive)
23,CCCn1cc(S(=O)(=O)c2ccc(C)cc2)c(=O)c2cc(OCC)ccc21,-2.9% (inactive)
24,O=C(O)c1ccc2c(c1)C(=O)N(c1ccc(/C=C/C(=O)c3ccccc3)cc1)C2=O,46.6% (active)
25,COc1cccc2[nH]c(C(=O)NCCc3ccccc3)cc12,42.7% (active)
26,CCN(CC)c1ccc2oc(=O)c(C)nc2c1,16.6% (active)
27,COc1cccc(OCC(O)CNC(=O)c2oc3c(C)c(C)ccc3c2C)c1 (stereo not drawn),-4.29% (inactive)
28,Cc1cccc(-c2nc(CS(=O)CC(=O)NC(C)CCc3ccccc3)c(C)o2)c1 (stereo not drawn),-0.794% (inactive)
